Test results from PubChem BioAssay AID1851 (National Center for Advancing Translational Sciences (NCATS), 2009).
The whole screen tested about 16,000 compounds, of which about 4,000 (25%) were called active. Another 26% or so got no clear call; they are omitted. Calls follow the shape of the dose curve; as a rule, active = well fitted curve in the direction sought with a large enough effect; inconclusive = small, poorly fitted or top-dose-only effect, or effect the other way; inactive = no such curve, though single readings can be large or run the other way. The list is a sample of the results.

Biological target: Cytochrome P450 2C9 (Homo sapiens) (UniProt P11712)
Sequence (P11712 whole entry, looked up): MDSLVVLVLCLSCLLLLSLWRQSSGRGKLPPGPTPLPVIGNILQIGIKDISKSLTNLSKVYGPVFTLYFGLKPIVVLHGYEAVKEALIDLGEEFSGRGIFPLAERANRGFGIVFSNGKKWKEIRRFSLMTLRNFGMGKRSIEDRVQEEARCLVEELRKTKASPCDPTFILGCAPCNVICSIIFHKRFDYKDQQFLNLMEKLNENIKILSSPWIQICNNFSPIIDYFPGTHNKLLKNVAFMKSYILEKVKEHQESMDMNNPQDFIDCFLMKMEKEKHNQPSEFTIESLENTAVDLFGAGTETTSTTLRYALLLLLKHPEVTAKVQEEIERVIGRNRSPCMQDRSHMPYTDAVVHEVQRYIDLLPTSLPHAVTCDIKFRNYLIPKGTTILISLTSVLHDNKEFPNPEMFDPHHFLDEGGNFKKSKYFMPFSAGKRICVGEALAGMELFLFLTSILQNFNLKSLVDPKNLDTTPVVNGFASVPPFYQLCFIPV
Assay: Cytochrome panel assay with activity outcomes
Conditions: recombinant CYP, pro-luciferin dealkylation, luminescence, p450-cyp2c9; series mostly up to 57.1 µM; activity, negative = inhibition: at the top concentration
% is scaled to controls: 0 for no effect and ±100 for the full control effect.

Structure (SMILES)	activity, negative = inhibition	AC50
COc1ncc2ncc(=O)n(Cc3ccc(F)cc3)c2n1	-8.06% (inactive)	
CC(C)[C@H](Sc1nc(N)nc2nc[nH]c12)C(=O)O	12.2% [at 11.4 µM] (inactive)	
O=C(CSCC(=O)OCn1nnc2ccccc2c1=O)Nc1ccc(Cl)cc1		12.6 µM (active)
CCOC(=O)C1=NNC2(c3ccc(Cl)cc3)C(=O)N(c3cc(C)cc(C)c3)C(=O)C12 (configuration not stated)		3.55 µM (active)
COc1ccc(-c2nc(N)c3ncn([C@H]4O[C@@H](CO)[C@@H](O)[C@@H]4O)c3n2)cc1	8.82% [at 11.4 µM] (inactive)	
O=[N+]([O-])/C=C\c1cc2ccccc2[nH]1	11.3% [at 11.4 µM] (inactive)	
O=C(c1ccccc1)c1ccc2nc(-c3ccc(NC(=O)c4ccccc4F)cc3)[nH]c2c1		4.47 µM (active)
CC(=O)C=NCC(=O)O	-1.6% [at 11.4 µM] (inactive)	
Cn1c(COc2nnc(-c3ccc(Cl)cc3)c3ccccc23)nc2ccccc21		3.98 µM (active)
N#C/C(=N\O)c1nc(-c2ccccc2)cs1		22.4 µM (active)
COc1ccc(CCNc2nc(-c3cccnc3)cs2)cc1OC		2.51 µM (active)
c1ccc(CCc2nc(-c3ccccc3)no2)cc1	-12.7% (inactive)	
N#Cc1ccccc1-c1ccc2ncnc(NCCN3CCOCC3)c2c1	2.09% [at 2.29 µM] (inactive)	
CC(=O)c1ccc(S(=O)(=O)NC(=O)NC2CCCCC2)cc1	-9.98% [at 25.6 µM] (inactive)	
COc1ccccc1-c1nc(NCc2cccs2)c2ccccc2n1	7.82% [at 2.29 µM] (inactive)	
CCOC(=O)Cn1c(CN(Cc2ccccc2)Cc2ccccc2)nc2c1c(=O)[nH]c(=O)n2C		14.1 µM (active)
COc1ccccc1NC(=O)CN1CCN(C2c3ccccc3-c3ccccc32)CC1		0.794 µM (active)
C[C@@H]1CCCN(CP(=O)(c2ccccc2)c2ccccc2)C1	-15.6% [at 11.4 µM] (inactive)	
COc1cccc(C(C(=O)Nc2ccc(F)cc2)N(C(=O)Cn2nnc3ccccc32)C2CC2)c1 (configuration not stated)		12.6 µM (active)
O=C(c1ccncc1)N1CCC2(CCCN(Cc3ccccc3)C2)CC1	-5.36% (inactive)	
Fc1cccc(CSc2ncnc3c2ncn3[C@H]2CCCS2)c1	9.41% [at 11.4 µM] (inactive)	
Cc1nnc(SCC(=O)NCC2CCCCC2)n(N)c1=O	-28.7% (inactive)	
COC(=O)Nc1ccc2[nH]cc(CCNC(C)=O)c2c1		inactive
Cc1ccc(S(=O)(=O)N2CCOCC2)cc1NC(=O)COC(=O)CCC(=O)c1cccs1		14.1 µM (active)

Structure (SMILES)	activity, negative = inhibition	AC50
C1CCc2c(nc3nnnn3c2NC2CCCC2)C1	-36.8% (inactive)	
Cc1c(C2CCN(CCc3ccccc3)CC2)noc1-c1ccc(Cl)cc1	-12.1% (inactive)	
O=C(CCCCn1c(=S)[nH]c2ccsc2c1=O)NCc1ccco1		2.24 µM (active)
O=C(CCCN1CCC(O)(c2ccc(Br)cc2)CC1)c1ccc(F)cc1	26.6% [at 25.6 µM] (inactive)	
COc1cc(/C=N\NC(=O)C2C(=O)NCC2c2ccccc2)cc(OC)c1O (configuration not stated)	-17% (inactive)	
O=C(O)c1c[nH]c2c(ccc3[nH]cc(C(=O)O)c(=O)c32)c1=O	12.3% [at 11.4 µM] (inactive)	
Cc1ccc(C(=O)NC(=S)Nc2ccc(S(=O)(=O)N3CCN(C)CC3)cc2)cc1		14.1 µM (active)
CO/N=C(/C)CCC(=O)OC[C@@H]1O[C@H](C#Cc2ccccc2)C=C[C@@H]1Oc1ccc(C)cc1	-2.9% [at 11.4 µM] (inactive)	
CN(C)c1ccc(C(c2ccc(N(C)C)cc2)c2ccc([N+](=O)[O-])cc2)cc1	-7.57% [at 11.4 µM] (inactive)	
COCCNc1ncnc2ccc(-c3ccccc3CN(C)C)cc12	25.7% [at 2.29 µM] (inactive)	
CC(C)CN1CC[C@@]2(CCCN(C(=O)c3cc(C(F)(F)F)cc(C(F)(F)F)c3)C2)C1	-7.51% (inactive)	
Cc1noc(NS(=O)(=O)c2cccc3c(N(C)C)cccc23)c1C		0.631 µM (active)
COc1ccc(/C(O)=C2\C(=O)C(=O)N(c3cc(C)on3)C2c2ccc(OC)c(OC)c2)cc1OC (configuration not stated)	-2.14% (inactive)	
CC(=O)N1CCC[C@@]2(CCN(Cc3ccccc3)C2)C1	16.9% (inactive)	
Cc1c(N(C)CS(=O)(=O)O)c(=O)n(-c2ccccc2)n1C	-0.666% [at 25.6 µM] (inactive)	
CCn1c(CC(C)C)n[nH]c1=S	-29.6% (inactive)	
CO[C@@H](C(C)C)[C@@H](C)[C@@H]1OC(=O)C[C@@H]1O	-15.2% [at 11.4 µM] (inactive)	
CCCN1C2=NCCCN2c2ccccc21	-8.01% (inactive)	
Cn1ccnc1C[C@@](C)(O)c1ccccc1	4.93% [at 11.4 µM] (inactive)	
COc1ccc(COC(=O)N/N=C2/C[C@@H](O)[C@@H](O)[C@@H]3[C@@H]4C(=O)N(C(C)(C)C)C(=O)[C@H]4CC[C@@H]23)cc1	-5.52% [at 11.4 µM] (inactive)	
CN(C)c1ncc2ncc(=O)n(C)c2n1	-11.8% (inactive)	
Oc1ccc(Cn2c(-c3ccc(O)cc3)nc3ccccc32)cc1	9.3% [at 11.4 µM] (inactive)	
c1cncc(CNc2ncn[nH]2)c1	-1.61% [at 11.4 µM] (inactive)	
